Structures are written as SMILES.

This note sets out measurements from the supplement of paper PMC3842684.

Experiment [1] has as its system P. falciparum NF54-pfs16-GFP early (I-III) stage gametocytes. As to the kind of experiment: relative % inhibition of viable gametocyte number; higher = more gametocytocidal. Conditions: stage: early (I-III) gametocyte, incubation 72 h. An outline of the steps: (§1)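 Magnet-isolated NF54 pfs16-GFP gametocytes at early (I/IIa, day 2) or late (day 8) stage were exposed to compound at 5 or 0.5 µM for 72 h at 37°C, 5% CO2, 5% O2, at 10% parasitaemia and 0.1% haematocrit. Elongated GFP objects with MitoTracker Red signal above cut-off were counted as viable by confocal imaging. Relative inhibition was normalised to in-plate vehicle and positive-control wells.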

In experiment [2] the test system is P. falciparum NF54-pfs16-GFP late (IV-V) stage gametocytes. Described as above. The settings on record: stage: late (IV-V) gametocyte, incubation 72 h. Summed up: as §1

Turning to `O=c1nc(C=Cc2ccc(Cl)cc2)oc2ccccc12`, the relative % inhibition in experiment [1] (0.5 µM) is 10.5%; in experiment [1] (5 µM), -14.5%; in experiment [2] (0.5 µM) it was 7.96%; in experiment [2] (5 µM) it was 19.3%.

Regarding `CN(C)c1ccc(C(O)(c2ccc(N(C)C)cc2)c2ccc(N(C)C)cc2)cc1`, the relative % inhibition in experiment [1] (0.5 µM) is 81.4%; in experiment [1] (5 µM), -12.4%; in experiment [2] (0.5 µM), 102%; in experiment [2] (5 µM), 103%.

Regarding `COc1ccc2c(c1)C1(Nc3ccccc3-c3nc4ccccc4n31)C(=O)N2` (stereo unspecified), the relative % inhibition was determined as 55.7% in experiment [1] (0.5 µM), 84.8% in experiment [1] (5 µM), 37.6% in experiment [2] (0.5 µM) and 63.5% in experiment [2] (5 µM).

Take `CN(C)CCNc1cc(-c2ccccc2)nc2ccccc12`: the relative % inhibition in experiment [1] (0.5 µM) is -7.32%; in experiment [1] (5 µM) it was -20.1%; in experiment [2] (0.5 µM), -18.3%; in experiment [2] (5 µM) it was 6.35%.

Turning to `COc1cc2c(cc1OC)C1=NNC(=O)C1=NC(C)(C)C2`, the relative % inhibition worked out at 71.5% in experiment [1] (0.5 µM), 88.6% in experiment [1] (5 µM), 100% in experiment [2] (0.5 µM) and 98.5% in experiment [2] (5 µM).

Consider `CCN(CC)CCCNc1ccnc2cc3ccccc3cc12`, for which the relative % inhibition in experiment [1] (0.5 µM) is 11%; in experiment [1] (5 µM), -7.44%; in experiment [2] (0.5 µM), -7.72%; in experiment [2] (5 µM), -8.3%.

For the compound `COc1ccc(C(=O)NC(c2ccccc2Cl)c2cc(Cl)c3cccnc3c2O)cc1` (stereo unspecified), the relative % inhibition in experiment [1] (0.5 µM) came out at 5.42%; in experiment [1] (5 µM), 49.4%; in experiment [2] (0.5 µM) it was 18.6%; in experiment [2] (5 µM) it was 38.6%.

As for `c1ccc(CNc2nc(Nc3ccccc3)nc3ccccc23)cc1`, the relative % inhibition in experiment [1] (0.5 µM) was found to be 65.9%; in experiment [1] (5 µM), 97%; in experiment [2] (0.5 µM) it was 57.9%; in experiment [2] (5 µM), 86.1%.

`Cc1ccccc1OCCSc1nc2ccc(NC(=O)c3cccs3)cc2s1`: the relative % inhibition in experiment [1] (0.5 µM) is 11.4%; in experiment [1] (5 µM), 19.4%; in experiment [2] (0.5 µM) it was 18.1%; in experiment [2] (5 µM), 35.8%.

As to `CC(=O)c1sc(NC(=O)Nc2ccc(C)cc2C)nc1C`, the relative % inhibition in experiment [1] (0.5 µM) is 30.3%; in experiment [1] (5 µM), 63.7%; in experiment [2] (0.5 µM) it was -2.19%; in experiment [2] (5 µM), -29.6%.

For `CCOC(=O)c1c(NC(=O)c2ccccc2)sc2c(O)c(CN(CC)CC)ccc12`, the relative % inhibition stood at 28.6% in experiment [1] (0.5 µM), 94.9% in experiment [1] (5 µM), 64.2% in experiment [2] (0.5 µM) and 89.6% in experiment [2] (5 µM).

`CC(=O)NCCc1nc2ccccc2n1Cc1ccc(C(C)C)cc1`: the relative % inhibition is 8.03% in experiment [1] (0.5 µM), 50.5% in experiment [1] (5 µM), -8.38% in experiment [2] (0.5 µM) and 2.88% in experiment [2] (5 µM).

On to `CC(NCc1ccccc1)c1cc(Cl)ccc1O` (stereo unspecified), for which the relative % inhibition stood at 15.7% in experiment [1] (0.5 µM), 89.5% in experiment [1] (5 µM), 15.3% in experiment [2] (0.5 µM) and 53.3% in experiment [2] (5 µM).

As to `Cc1ccc(Nc2nc(NCCO)c3ccccc3n2)cc1C`, the relative % inhibition in experiment [1] (0.5 µM) is -7.63%; in experiment [1] (5 µM), 84.7%; in experiment [2] (0.5 µM) it was 38%; in experiment [2] (5 µM), 53.9%.

As for `CCc1ccc(CNCC(O)c2ccccc2)cc1` (stereo unspecified), the relative % inhibition in experiment [1] (0.5 µM) was 9.08%; in experiment [1] (5 µM), 44.3%; in experiment [2] (0.5 µM), 3.65%; in experiment [2] (5 µM), 11.4%.

Take `CCc1ccc(Nc2cc(C)nc3nc(C)nn23)cc1`: the relative % inhibition in experiment [1] (0.5 µM) was -3.8%; in experiment [1] (5 µM) it was -31%; in experiment [2] (0.5 µM), 4.51%; in experiment [2] (5 µM) it was 16.9%.

Take `N#Cc1nc(Cc2cccc3ccccc23)oc1N1CCN(C(c2ccccc2)c2ccccc2)CC1`: the relative % inhibition in experiment [1] (0.5 µM) is -3.05%; in experiment [1] (5 µM) it was 2.44%; in experiment [2] (0.5 µM), 7.14%; in experiment [2] (5 µM), 40.5%.

As to `Cc1cc(Nc2ccc(Cl)cc2)n2nc(C(F)(F)F)nc2n1`, the relative % inhibition in experiment [1] (0.5 µM) is 4.02%; in experiment [1] (5 µM), -6.02%; in experiment [2] (0.5 µM), 7.36%; in experiment [2] (5 µM), -10.1%.

As to `CN1CCN(c2ncnc3c2[nH]c2ccc(Cl)cc23)CC1`, the relative % inhibition in experiment [1] (0.5 µM) came out at 9.76%; in experiment [1] (5 µM), 20.1%; in experiment [2] (0.5 µM) it was 2.38%; in experiment [2] (5 µM) it was 7.14%.

Regarding `O=C(NCCCN1CCC(N2CCCCC2)CC1)C1=Cc2cc(Br)ccc2OC1`, the relative % inhibition in experiment [1] (0.5 µM) is 42.8%; in experiment [1] (5 µM), 102%; in experiment [2] (0.5 µM), -12.5%; in experiment [2] (5 µM), 19.4%.

As for `CC(C)(C)c1ccc(C(=O)Nc2nc3ccccc3s2)cc1`, the relative % inhibition was 0.793% in experiment [1] (0.5 µM), 31% in experiment [1] (5 µM), 6.03% in experiment [2] (0.5 µM) and 2.42% in experiment [2] (5 µM).

For `CCn1c2c(c(=N)c3c1CCC3)CCCC2`, the relative % inhibition is -1.17% in experiment [1] (0.5 µM), 25.3% in experiment [1] (5 µM), 10.1% in experiment [2] (0.5 µM) and -7.91% in experiment [2] (5 µM).

As to `Cc1c(C)n(CC(O)CNC2CCCCC2C)c2ccccc12` (stereo unspecified), the relative % inhibition in experiment [1] (0.5 µM) was 41.6%; in experiment [1] (5 µM) it was 98.7%; in experiment [2] (0.5 µM), 34.2%; in experiment [2] (5 µM), 54.5%.

`CCOC(=O)c1c(C)n(-c2ccccc2)c2ccc(OC(=O)c3cc(OC)c(OC)c(OC)c3)cc12`: the relative % inhibition in experiment [1] (0.5 µM) is 17.7%; in experiment [1] (5 µM), -2.44%; in experiment [2] (0.5 µM), -15.1%; in experiment [2] (5 µM), -2.38%.

With `CC(C)(C)c1ccc(C2CC3=Nc4ccccc4N(C(=O)c4ccccc4Cl)C(c4ccc(F)cc4)C3=C(O)C2)cc1` (stereo unspecified), the relative % inhibition in experiment [1] (0.5 µM) amounted to 20%; in experiment [1] (5 µM) it was 80.4%; in experiment [2] (0.5 µM), 60.8%; in experiment [2] (5 µM), 89.9%.

With `CCCCNc1nc(NC(C)(C)C)nc(NC(C)(C)C)n1`, the relative % inhibition in experiment [1] (0.5 µM) is -7.87%; in experiment [1] (5 µM), 40.6%; in experiment [2] (0.5 µM) it was 31.7%; in experiment [2] (5 µM), 43.5%.

Take `CC1CCCCN1CCCNC(=O)c1ccc2c(c1)sc1nc(-c3ccc(F)cc3)cn12` (stereo unspecified): the relative % inhibition was determined as 21.3% in experiment [1] (0.5 µM), 88.1% in experiment [1] (5 µM), 23.2% in experiment [2] (0.5 µM) and 17.8% in experiment [2] (5 µM).

Consider `Cc1cc(Nc2ccc(C)c(Cl)c2)n2nc(C(F)(F)F)nc2n1`, for which the relative % inhibition in experiment [1] (0.5 µM) is -5.05%; in experiment [1] (5 µM), -8.28%; in experiment [2] (0.5 µM), 13.1%; in experiment [2] (5 µM), -2.09%.

Turning to `Oc1ccc(Cl)cc1CNc1nc2ccccc2[nH]1`, the relative % inhibition in experiment [1] (0.5 µM) was 16.5%; in experiment [1] (5 µM), 37.3%; in experiment [2] (0.5 µM), -1.55%; in experiment [2] (5 µM), 13.6%.

On to `N=c1c2ccccc2nnn1-c1cccc(C(F)(F)F)c1`, for which the relative % inhibition was found to be 1.39% in experiment [1] (0.5 µM), 17.4% in experiment [1] (5 µM), 14.7% in experiment [2] (0.5 µM) and 46.2% in experiment [2] (5 µM).

Turning to `COc1cc2c3cc1Oc1c(OC)c(OC)cc4c1C(Cc1ccc(O)c(c1)Oc1ccc(cc1)CC3N(C)CC2)N(C)CC4` (stereo unspecified), the relative % inhibition in experiment [1] (0.5 µM) was 1.03%; in experiment [1] (5 µM), 73.4%; in experiment [2] (0.5 µM), -24.9%; in experiment [2] (5 µM), 23.7%.

Take `CCOC(=O)c1cnc2c(CC)cccc2c1O`: the relative % inhibition in experiment [1] (0.5 µM) is -5.02%; in experiment [1] (5 µM), 0.0948%; in experiment [2] (0.5 µM), 21.6%; in experiment [2] (5 µM), 45.2%.

For `O=C(Nc1ccc(C23CC4CC(CC(c5ccccc5)(C4)C2)C3)cc1)c1cccs1`, the relative % inhibition in experiment [1] (0.5 µM) is -8.5%; in experiment [1] (5 µM) it was 12.3%; in experiment [2] (0.5 µM), 12.9%; in experiment [2] (5 µM), 31.6%.

As to `Nc1ccc(-c2nc3cc(Oc4ccc(Oc5ccc6[nH]c(-c7ccc(N)cc7)nc6c5)cc4)ccc3[nH]2)cc1`, the relative % inhibition in experiment [1] (0.5 µM) was 13.7%; in experiment [1] (5 µM), 98%; in experiment [2] (0.5 µM), 13.4%; in experiment [2] (5 µM), 32.9%.
